# The list is not random: actives were taken first. Their share in the collection is about 2.3%.
# KKLEB tox: counter-screen for CF NF-kB inhibitors: cytotoxicity. hit rate 0.36% among 360,000. activity change (cytotoxicity), % at 5 µM. KKLEB CF airway cells viability, ATPlite luminescence, overnight; active compounds read low; cells stimulated with P. aeruginosa culture filtrate;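 active = corrected activity change at or below -50% at 5 µM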
# TWEAK-Fn14 inh: inhibitors of TWEAK-Fn14 interaction signaling. TWEAK-stimulated Fn14 reporter cells, luciferase luminescence, 8 h. inhibition, % at 10 µM. hit rate 2% among 360,000. AID 1159606; in the data active = inhibition above about 50%
# HIF-2a inh: blocks HIF-2a reporter activity; 786-0 RCC cells HIF-2a reporter, luciferase luminescence, overnight; inhibition, % at 18.8 µM; hit rate 0.72% among 360,000;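 active = inhibition of the luminescence signal of 40% or more relative to plate controls, in a single-dose primary screen at 18.75 µM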
# iPSC survival up: enhancers of human iPSC single-cell survival; hiPSC single-cell survival, ATPlite luminescence; 100% = ROCK inhibitor wells, 0% = DMSO; survival enhancement, % at 20 µM; hit rate 0.044% among 360,000; in the data active = survival enhancement above about 18%;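 note: cells exposed to compounds for 16 hours before the ATP read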
# CF NFkB block: inhibitors of cystic fibrosis induced NF-kB. AID 588850. hit rate 0.86% among 360,000. KKLEB NF-kB-GFP reporter, PAF-induced, GFP fluorescence overnight. inhibition, % at 5 µM;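 active = at least 50% inhibition at 5 µM, scaled per plate between neutral and stimulator controls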;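 note: PAF is a Pseudomonas aeruginosa culture filtrate used as stimulus; plate controls were PAF-stimulated DMSO wells for no effect and unstimulated DMSO wells for full effect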
# LGR2 inh: inhibitors of bursicon-induced Drosophila LGR2 receptor cAMP signaling; HEK293 LGR2, CRE-luciferase, bursicon-stimulated, 4 h; hit rate 0.35% among 380,000; AID 720647; inhibition, % at 9.99 µM;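 active = drop in luminescence signal, shown as inhibition above about 50% in the replicate tests, limit read from the data, passing the limit was not always enough; inconclusive = probably only some replicates passing the limit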;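 note: agonist challenge used bursicon conditioned medium at about half maximal strength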
# Starred values were filed as active, the others as inactive; u = inconclusive; x = no result shown.
SMILES,KKLEB tox,TWEAK-Fn14 inh,HIF-2a inh,iPSC survival up,CF NFkB block,LGR2 inh
Cc1ccc2c(c1)Cc1nc3ccccc3nc1-2,-12,70*,-9,-4,-91,-52
CC1CC(C)C(=O)C(C(CC2CC(=O)NC(=O)C2)OC(=O)CC(=O)c2ccccc2)C1 (configuration not stated),-14,51*,27,5,66*,82*
CCOC(=O)c1[nH]c2ccccc2c1NC(=O)c1ccc(Br)o1,12,66*,-25,-1,-32,12
COc1ccc(Nc2ncc(C(=O)N3CCN(c4ccc(F)cc4)CC3)c3ccccc23)cc1,-20,53*,7,-3,24,x
O=C(/C=C/Nc1ccc(F)cc1Br)c1ccccc1,-72*,90*,52*,-3,4,94*
COc1cccc(-c2ccc([C@H]3[C@H](CO)N4C(=O)CN(C(=O)C5CCC5)C[C@@H]34)cc2)c1,x,x,x,x,x,-4
COc1ccc(S(=O)(=O)N[C@H]2C=C[C@H](CC(=O)NCCc3ccncc3)O[C@H]2CO)cc1,x,x,x,x,x,-2
CCCOc1ccc(/C=N/NC(=S)Nc2ccccc2[N+](=O)[O-])c(O)c1,x,x,x,x,x,83*
CO[C@H]1CN(C)C(=O)c2cc(NC(=O)NC(C)C)ccc2OC[C@H](C)N(Cc2cncnc2)C[C@H]1C,x,x,x,x,x,13
Cc1ccc(C(=O)N/C(=C\c2ccc(-c3cccc([N+](=O)[O-])c3)o2)C(=O)NCCCN(C)C)cc1,-12,-20,-10,1,16,x
CCOC(=O)Nc1cc(C(=O)OCC)c(C)nc1C,8,76*,5,1,0,x
O=C(Nc1nc2cc3c(cc2s1)OCO3)C1=COCCO1,-28,101*,55*,-4,8,x
COc1cccc(CNC(=O)C[C@H]2CC[C@@H]3[C@@H](COc4ccc(NC(C)=O)cc4C(=O)N3C)O2)c1,x,x,x,x,x,18
Cc1ccsc1/C=C/c1ccc2cccc(O)c2n1,-20,-5,-128,3,5,x
COc1cccc(S(=O)(=O)NCc2ccc(C(=O)Nc3ccc(Cl)c(Cl)c3)cc2)c1,4,6,13,1,-11,x
C[C@@H]1CN([C@@H](C)CO)C(=O)c2cc(NC(=O)Cc3ccccc3)ccc2O[C@@H](C)CCCCO[C@@H]1CN(C)S(=O)(=O)c1ccc(F)cc1,x,x,x,x,x,5
CCC(=O)OCC(=O)C1(OC(=O)CC)[C@H](C)C[C@H]2[C@H]3[C@H]([C@@H](O)C[C@@]21C)[C@@]1(C)C=CC(=O)C=C1C[C@H]3Cl (some centres not stated),32,-40,28,5,69*,6
CCCNC(=O)C1(C)CCCN(Cc2ccc(-c3ccccc3)cc2)C1 (configuration not stated),-8,12,-5,-2,4,5
COc1cc(CN2[C@@H]3CNC[C@H]2C3c2ccc(-c3cccc(C)c3)cc2)cc(OC)c1 (some centres not stated),x,x,x,x,x,-4
COC(=O)c1cc(=O)n(CCc2ccc(OC)cc2)c(=Nc2ccc(F)c(Cl)c2)s1,0,-1,15,-3,0,0
O=C(O)c1cc(/C=C/c2ccc(N3CCOCC3)cc2)nc2ccccc12,0,40,-63,-1,2,69*
O=C(COC(=O)CCN1C(=O)/C(=C\C=C\c2ccccc2)SC1=S)Nc1ccc(Br)cc1,2,21,58*,-1,-12,-7
Cc1ccc2nc(NC(=O)C3CCN(S(=O)(=O)c4cccc5nsnc45)CC3)sc2c1,-6,92*,-27,-1,17,27
CCC(=O)Nc1cccc(-c2cc3ccccc3oc2=O)c1,-6,60*,-47,0,6,-51
C[C@@H]1CN([C@H](C)CO)C(=O)Cc2cc(NC(=O)c3ccncc3)ccc2O[C@@H]1CN(C)S(C)(=O)=O,x,x,x,x,x,-1
CCCNC(=O)N1C[C@@H]2[C@H](c3ccccc31)[C@H](CO)N2Cc1cc(F)ccc1F,x,x,x,x,x,10
COc1ccc(-c2nnc3ccc(SCC(=O)Nc4nc5ccc(C)cc5s4)nn23)cc1OC,-2,98*,8,0,0,-9
Cc1noc(C)c1NC(=O)Nc1ccc2c(c1)C(=O)N([C@H](C)CO)C[C@H](C)[C@@H](CN(C)C(=O)Nc1ccc(F)cc1)OCCCC[C@H](C)O2,x,x,x,x,x,19
Cc1cc([N+](=O)[O-])nn1CC(=O)NC(C)c1ccccc1 (configuration not stated),-6,110*,11,-1,-10,4
CN1CCN(c2ccc(NC(=O)CSc3ccccc3)cc2F)CC1,-2,53*,-76,-2,-2,x

# Source: PubChem (several laboratories)
